# Data taken from PubChem BioAssay (Tox21).
# Inconclusive results are not listed. Active and inactive are the calls of the source. The call rests on the fitted dose curve; in most records, active means well fitted activation curve with a large enough effect; inconclusive means small, poorly fitted or top-dose-only effect; inactive means flat fitted curve, though single readings scatter. Residues, ends and D or L forms follow the SMILES beside them.
# Assay: qHTS assay to identify small molecule phospholipidosis (PLD) inducers (AID 1259344)
# Conditions: HepG2 phospholipidosis, LipidTOX Red imaging, 24 h; series mostly up to 38.3 µM; PLD induction: at the top concentration
# Description: National Center for Advancing Translational Sciences [NCATS]
# Drug-induced Phospholipidosis (PLD) caused by cationic amphiphilic drugs is characterized by the appearance of unicentric or multicentric-lamellar bodies when viewed under electron microscope. Electron microscopy is the gold standard method for PLD detection, however, this method is time-consuming and labor intensive, making it unsuitable for evaluating a large set of compounds. A cell-based phospholipidosis assay has been developed using the LipidTox reagent in HepG2 cells and miniaturized into a 1536-well plate format. Drug induced phospholipid accumulation is stained with the LipidTox dyes in red color which then is determined using an automated high content screening system.
# HepG2 cells are dispensed at 900 cells/3 uL/well into Collagen I-coated 1536-well black-wall/clear-bottom assay plates (Greiner Bio-One, Monroe, NC) using the Multidrop Combi 8 channel dispenser (Thermo Fisher, Waltham, MA, USA). The assay plates are incubated at 37 C for 4 hours to allow the cell attachment. 3 uL of 1:500 LipidTOX Red dye is added using the dispenser, and then 23 nL compounds are added via a Wako Pintool station (Wako Automation, San Diego, CA). Amiodarone, a known PLD inducer, was used as a positive control and DMSO was used as a negative control. The assay plates were then incubated at 37 C for 24 hours.
# For fixations, 4 uL of 8% paraformaldehyde fixative solution containing 10 ug/mL Hoechst 33342 in Dulbecco's phosphate-buffered saline (DPBS) is added using a Kalypsys washer/dispenser (Kalypsys, San Diego, CA, USA). After incubation at room temperature for 30 min, the assay plates are washed once with DPBS using a Kalypsys washer/dispenser. The assay plates are then sealed and stored at 4 C before imaging. The fluorescence intensities (595 nm excitation, 615 nm emission for LipidTOX; 352 nm excitation, 461 nm emission for Hoechst 33342) are measured using an ImageXpress Micro Widefield High Content Screening System (Molecular Devices, Sunnyvale, CA, USA) with a 20x Plan Fluor objective. Images are acquired for one site in each well and analyzed with the MetaXpress software (Molecular Devices) using the Transfluor module. Several algorithmic outputs, such as pit count per well, pit count per cell, pit integrated intensity per well, and pit integrated intensity per cell, are used for quantitative image analysis for PLD.
# On the % scale 0 is the no-effect control and ±100 the full control effect.
SMILES,PLD induction,Potency
CC(C)(C)C(=O)OCC(=O)[C@H]1CC[C@H]2[C@@H]3CCC4=CC(=O)CC[C@]4(C)[C@H]3CC[C@]12C,-0.848% (inactive),
OCCCNc1ccccc1,-0.547% (inactive),
NCCCC[C@H](NC(=O)[C@@H]1CCCN1C(=O)[C@@H]1CSSC[C@H](N)C(=O)N[C@@H](Cc2ccc(O)cc2)C(=O)N[C@@H](Cc2ccccc2)C(=O)N[C@@H](CCC(N)=O)C(=O)N[C@@H](CC(N)=O)C(=O)N1)C(=O)NCC(N)=O,,inactive
CCN1\C(=C/C=C/C=C/c2sc3ccccc3[n+]2CC)Sc2ccccc21,,inactive
CCN(CC)CCNC(=O)c1ccc(NS(C)(=O)=O)cc1,-0.241% [at 7.66 µM] (inactive),
Cc1c(N)nc([C@H](CC(N)=O)NC[C@H](N)C(N)=O)nc1C(=O)N[C@H](C(=O)N[C@H](C)[C@@H](O)[C@H](C)C(=O)N[C@H](C(=O)NCCc1nc(-c2nc(C(=O)NCCCCN=C(N)N)cs2)cs1)[C@@H](C)O)[C@@H](O[C@@H]1O[C@@H](CO)[C@@H](O)[C@H](O)[C@@H]1O[C@H]1O[C@H](CO)[C@@H](O)[C@H](OC(N)=O)[C@@H]1O)c1cnc[nH]1,,inactive
C=CC[N@@+]12CC[C@@]34c5ccccc5N5/C=C6/[C@H]7C[C@H]8[C@@]9(CC[N@@+]8(CC=C)C/C7=C/CO)c7ccccc7N(/C=C(/[C@@H](C[C@@H]31)/C(=C\CO)C2)[C@H]54)[C@@H]69,0.23% [at 15.5 µM] (inactive),
C[Se]CC[C@H](N)C(=O)O,1.44% (inactive),
c1ccc2occc2c1,-7.26% [at 78.4 µM] (inactive),
Cc1cc(CC(C)CC(C)(C)C)n(O)c(=O)c1 (stereo not given) (tested in a mixture with another compound),-0.0683% (inactive),
C[S+](C)CCC(N)C(=O)O (stereo not given),0.427% (inactive),
Cc1cnc(C(=O)O)c[n+]1[O-],,inactive
CC(=O)N[C@@H](C=O)[C@H](O)[C@H](O)[C@@H](O)CO,,inactive
CC1CCCCN1CCCOC(=O)c1ccccc1 (stereo not given),-0.661% (inactive),
FC(F)(F)C(F)(F)C(F)(F)C(F)(F)C(F)(F)F,0.286% (inactive),
CO/N=C(\C(=O)N[C@@H]1C(=O)N2C(C(=O)O)=C(C[N+]3(C)CCCC3)CS[C@H]12)c1csc(N)n1,0.0622% (inactive),
O=C(O)/C=C/C(=O)Nc1ccc(S(=O)(=O)Nc2nccs2)cc1,-0.251% (inactive),
COc1cc2c(cc1OC)[C@@H](Cc1cc(OC)c(OC)c(OC)c1)[N+](C)(CCCOC(=O)CC/C=C/CCC(=O)OCCC[N+]1(C)CCc3cc(OC)c(OC)cc3[C@H]1Cc1cc(OC)c(OC)c(OC)c1)CC2 (stereo not given in full),,inactive
CCCCCCCCCCCCCCCCC(C(=O)O)C(O)(CC(=O)O)C(=O)O (stereo not given),-0.554% (inactive),
COc1c(O)cc2c(c1O)[C@@H]1O[C@H](CO)[C@@H](O)[C@H](O)[C@H]1OC2=O,-0.409% [at 15.5 µM] (inactive),

SMILES,PLD induction,Potency
Cc1ncc(C[n+]2csc(CCO)c2C)c(N)n1,-0.398% [at 15.5 µM] (inactive),
CC(C)(C)c1ccc2c(S(=O)(=O)O)c(C(C)(C)C)ccc2c1,,inactive
CCCCCCCCCCCCCCCCCC(=O)O,-0.834% (inactive),
CO/N=C(\C(=O)N[C@@H]1C(=O)N2C(C(=O)O)=C(COC(C)=O)CS[C@H]12)c1csc(N)n1 (stereo in doubt),-0.456% (inactive),
CC(C)[C@H](NC(=O)[C@H](CC(=O)O)NC(=O)[C@H](CCCCN)NC(=O)[C@@H](N)CCCN=C(N)N)C(=O)N[C@@H](Cc1ccc(O)cc1)C(=O)O (H-RKDVY-OH),-0.269% (inactive),
CCCC(CCC)C(=O)OC1C[C@H]2CC[C@@H](C1)[N+]2(C)C (stereo not given in full),,inactive
N[C@@H](Cc1ccc(O)c(O)c1)C(=O)O,8.4% (inactive),
CCCCCCCCCCCC[n+]1ccc2ccccc2c1,-1.2% (inactive),
CCOc1ccc(NC(=S)Nc2ccc(OCC)cc2)cc1,0.321% (inactive),
O=C(O)CCCC/C=C(\c1ccccc1)c1cccnc1,-0.122% (inactive),
N[C@H](C(=O)O)[C@@H]1CC(Cl)=NO1,-1.19% (inactive),
CCC(C)(C)c1ccc(CC(C)CN2C[C@@H](C)O[C@@H](C)C2)cc1 (stereo not given in full),5.55% (inactive),
O=C1c2ccccc2CN2C(=O)c3ccccc3CN12,-0.683% (inactive),
OCl,-0.15% (inactive),
CC[N+](CC)(CC)CCC(O)(c1ccccc1)C1CCCCC1 (stereo not given),-0.077% [at 15.5 µM] (inactive),
CCOC(=O)COc1ccc2c(=O)cc(-c3ccccc3)oc2c1,,inactive
CN[C@@H]1[C@@H](O[C@H]2O[C@H](CO)[C@@H](N)[C@H](O)[C@H]2O)O[C@H]2C[C@@H](N)[C@@H](O[C@H]3[C@H](O)[C@@H](O)[C@H](N)C[C@@H]3N)O[C@@H]2[C@@H]1O,-1.15% [at 15.5 µM] (inactive),
CC(=NCc1ccccc1)c1ccccc1O,-0.47% (inactive),
CC1=C(/C=C/C(C)=C/C=C/C(C)=C/C=C/C=C(C)/C=C/C=C(C)/C=C/C2=C(C)CCCC2(C)C)C(C)(C)CCC1,0.0985% (inactive),
O=C(CCN1CCC(c2ccccc2)C1)c1ccc2c(c1)OCCO2 (stereo not given),1.07% (inactive),
